# Laboratory results from PubChem BioAssay (EPA / NIEHS).
# Where “and” joins values, the source holds several entries; their conditions need not be identical. Identical values can stand only once. Some compounds were tested as several samples or in several runs, with calls that do not always agree. Calls of active or inactive are those of the source. Rule for the calls: active = hit-call score of the fitted dose curve at least 0.9, where 1 is the maximum; inactive = score below 0.9.
# Experiment: ATG_PXRE_CIS: Attagene CIS-FACTORIAL HepG2 Assay for human Pregnane X Receptor Element (PXRE) (AID 2282957)
# Details: HepG2 Attagene CIS-FACTORIAL PXRE reporter, mRNA; actives raise or lower the signal
# Description: ATG_CIS is a cell-based, multiplexed-readout assay that uses HepG2, a human liver cell line, with measurements taken at 24 hours after chemical dosing in a 24-well plate.ATG_PXRE_CIS is one of 52 assay component(s) measured or calculated from the ATG_CIS assay. It is designed to make measurements of mRNA induction, a form of inducible reporter, as detected with fluorescence intensity signals by Reverse transcription polymerase chain reaction (RT-PCR) and Capillary electrophoresis technology.Data from the assay component ATG_PXRE_CIS was analyzed into 1 assay endpoint. This assay endpoint, ATG_PXRE_CIS, was analyzed with bidirectional fitting relative to DMSO as the negative control and baseline of activity. Using a type of inducible reporter, measures of mRNA for gain or loss-of-signal activity can be used to understand the reporter gene at the transcription factor-level as they relate to the gene NR1I2. Furthermore, this assay endpoint can be referred to as a primary readout, because this assay has produced multiple assay endpoints where this one serves a reporter gene function. To generalize the intended target to other relatable targets, this assay endpoint is annotated to the nuclear receptor intended target family, where the subfamily is non-steroidal.
# Human liver HepG2 cells are transiently transfected with multiple reporter transcription units (MRTUs) in 6-well plates using FuGene 6 reagent (Roche; 3 ml FuGene/1 mg DNA). The MRTU constructs are regulated by a cis-regulating element (promoter). […] A major difference between the CIS and TRANS system is that in CIS activities of endogenous TFs are measured, whereas the TRANS assay evaluates changes in activities of exogenous, chimeric NR-Gal4 proteins. […] At the end of 24 hour incubation, total RNA was isolated using TriZol reagent (Invitrogen). The isolated RNA is then reverse-transcribed using oligo(dT) primer and Mo-MLV reverse transcriptase (Invitrogen) with DNAse I (Ambion) treatment for 30 min. The one-tenth of the produced cDNA was amplified by PCR using Taq DNA polymerase (Invitrogen) and two reporter sequence-specific primers. The PCR products were fluorescently labeled by primer extension with 6-arboxyfluorescein (6-FAM) 5'-labeled reporter sequence-specific primer (2 min at 95 C, 20 s at 68 C and 10 min at 72 C) and these products were digested with 5U of HpaI (New England Biolabs) for 2h at 37 C. The fragments were purified using Qiaquick PCR columns (Qiagen), analyzed on an ABI 3130xL genetic analyzer (Applied Biosystems) with peak positions identified by using a set of X-rhodamine (ROX)-labeled MapMarker1000 molecular weight standards (BioVentures). The raw capillary electrophoresis data was processed using Attagraph software (Attagene).
Structure (SMILES),outcome,AC50
FC(F)(I)C(F)(F)C(F)(F)C(F)(F)I,inactive,–
FC(F)(F)C(F)(F)C(F)(F)C(F)(F)C(F)(F)C(F)(F)CC1CO1 (stereo not given),inactive,–
O[Si](c1ccccc1)(c1ccccc1)c1ccccc1,–,0.897 µM (active)
FC(F)(F)C(F)(F)C(F)(F)C(F)(F)C(F)(F)C(F)(F)C(F)(F)Br,inactive,–
O=C(O)C(F)(F)C(F)(F)C(F)(F)C(F)(F)F,inactive,–
FC(F)(F)C(F)(F)C(F)(F)C(F)(F)C(F)(F)C(F)(F)C(F)(F)I,inactive,–
FC(F)(F)C(F)(F)C(F)(F)C(F)(F)C(F)(F)C(F)(F)CCS,inactive,–
CCCCCCOC(=O)c1ccccc1,inactive,–
C=CC(=O)OCC(F)(F)C(F)(F)C(F)(F)C(F)(F)C(F)(F)C(F)(F)C(F)(F)F,inactive,–
CO[Si](OC)(c1ccccc1)c1ccccc1,–,18.1 µM (active)
O=S(=O)(O)C(F)(F)C(F)(F)C(F)(F)C(F)(F)C(F)(F)C(F)(F)C(F)(F)F,–,20.3 µM (active) and 19.7 µM (active)
O=C(O)C(F)(F)C(F)(F)C(F)(F)C(F)(F)C(F)(F)C(F)(F)C(F)(F)C(F)(F)C(F)(F)C(F)(F)C(F)(F)C(F)(F)C(F)(F)F,–,21.8 µM (active)
O=P(O)(O)OCCC(F)(F)C(F)(F)C(F)(F)C(F)(F)C(F)(F)C(F)(F)F,inactive,–
OCC(F)(F)C(F)(F)C(F)(F)C(F)(F)C(F)(F)C(F)(F)F,–,242 µM (active)
CCCCCCC(C)OC(=O)CCCCC(=O)OC(C)CCCCCC (stereo not given),–,12.8 µM (active)
FC(F)(F)C(F)(F)C(F)(F)C(F)(F)C(F)(F)C(F)(F)C(F)(F)C(F)(F)F,inactive,–
O=C(O)C(F)(F)C(F)(F)OC(F)(F)F,inactive,–
O=C(Cl)C(F)(F)C(F)(F)C(F)(F)C(F)(F)C(F)(F)C(F)(F)C(F)(F)C(F)(F)F,–,8.97 µM (active)
Cc1cccc(N(C)C)c1,inactive,–

Structure (SMILES),outcome,AC50
CCCCCCCOC(=O)c1ccccc1C(=O)OCCCCCCC,–,5.36 µM (active)
N=C(N)C(F)(F)C(F)(F)C(F)(F)C(F)(F)C(F)(F)C(F)(F)C(F)(F)F,inactive,–
C=C(C)C(=O)OCC(F)(F)C(F)(F)C(F)(F)C(F)(F)C(F)(F)C(F)(F)C(F)(F)F,inactive,–
CCN(CC)c1ccc2c(C)cc(=O)oc2c1,–,2.92 µM (active)
CCCCOc1ccc(N)cc1,inactive,–
CC/C=C\CCOC(C)=O,–,70 µM (active)
C#C[C@]1(O)CC[C@H]2[C@@H]3CCc4cc(OC)ccc4[C@H]3CC[C@@]21C,–,5.32 µM (active)
Cc1ccc(S(=O)(=O)OCC(F)(F)C(F)(F)C(F)(F)C(F)(F)C(F)(F)C(F)F)cc1,–,1.95 µM (active)
COC(=O)C1CCC(C(=O)OC)CC1 (stereo not given),inactive,–
CC(CCl)OP(=O)(OC(C)CCl)OC(C)CCl (stereo not given),–,3.53 µM (active)
C1COCCN1,inactive,27.2 µM (active)
CNC(=S)NC,–,24.9 µM (active)
CCCCC(CC)COP(=O)(O)OCC(CC)CCCC (stereo not given),–,9.1 µM (active)
Cc1ccc(S(=O)(=O)NCl)cc1,inactive,131 µM (active)
FC(F)(F)C(F)(F)CNCC(F)(F)C(F)(F)F,inactive,–
FC(F)(F)C(F)(F)C(F)(F)CI,inactive,–
CCCCCCS,inactive,–
OCCCC(F)(F)C(F)(F)C(F)(F)F,inactive,–
O=C(O)C=C(C(F)(F)F)C(F)(F)F,inactive,–
